{"source": "the supplement of paper PMC4206461", "data": [{"system": "Pseudomonas aeruginosa PA14 dppBCDF deletion mutant", "assay": "respiration area under curve with compound as sole nitrogen source, 24 h (OmniLog AUC (arbitrary units)); higher = more respiration / better utilisation as nitrogen source, active = 2000 or more; extreme values may be limits of the assay", "description": "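Biolog Phenotype MicroArray plates PM6-PM8: each di/tripeptide is the sole nitrogen source. Tetrazolium reduction was read in the OmniLog every 15 min for 24 h at 37°C and summarised as area under the respiration curve (arbitrary units). Values below 2000 count as no respiration. Strain is the dipeptide ABC transporter deletion mutant.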", "values": [{"smiles": "NC(N)=NCCC[C@H](NC(=O)[C@@H]1CCCN1)C(=O)O", "note": "(plate: PM8)", "respiration area under curve": "7840 (active)"}, {"smiles": "CC(C)C[C@@H](N)C(=O)N[C@@H](Cc1ccc(O)cc1)C(=O)O", "note": "(plate: PM8)", "respiration area under curve": "0 (inactive)"}, {"smiles": "CC(C)C[C@H](N)C(=O)N[C@@H](CC(N)=O)C(=O)O", "note": "(plate: PM8)", "respiration area under curve": "10700 (active)"}, {"smiles": "N[C@@H](Cc1ccccc1)C(=O)NCC(=O)NCC(=O)O", "note": "(plate: PM8)", "respiration area under curve": "1300 (inactive)"}, {"smiles": "CC(C)[C@H](N)C(=O)N[C@@H](CC(=O)O)C(=O)O", "note": "(plate: PM7)", "respiration area under curve": "18 (inactive)"}, {"smiles": "NCC(=O)NCC(=O)NCC(=O)O", "note": "(plate: PM8)", "respiration area under curve": "5.75 (inactive)"}, {"smiles": "O=C(O)[C@H](CO)NC(=O)[C@@H]1CCCN1", "note": "(plate: PM8)", "respiration area under curve": "1290 (inactive)"}, {"smiles": "N[C@@H](CCC(=O)O)C(=O)N[C@@H](CCC(=O)O)C(=O)O", "note": "(plate: PM6)", "respiration area under curve": "0 (inactive)"}, {"smiles": "CC(C)[C@H](NC(=O)[C@H](C)N)C(=O)O", "note": "(plate: PM8)", "respiration area under curve": "700 (inactive)"}, {"smiles": "CC(C)[C@H](NC(=O)[C@@H](N)CC(=O)O)C(=O)O", "note": "(plate: PM6)", "respiration area under curve": "524 (inactive)"}, {"smiles": "CSCC[C@H](NC(=O)[C@@H](N)CCCN=C(N)N)C(=O)O", "note": "(plate: PM6)", "respiration area under curve": "9400 (active)"}, {"smiles": "CC[C@H](C)[C@H](NC(=O)CNC(=O)CN)C(=O)O", "note": "(plate: PM8)", "respiration area under curve": "1 (inactive)"}, {"smiles": "N[C@@H](Cc1ccc(O)cc1)C(=O)N[C@@H](Cc1ccc(O)cc1)C(=O)O", "note": "(plate: PM7)", "respiration area under curve": "4900 (active)"}, {"smiles": "C[C@H](N)C(=O)N[C@@H](CCCN=C(N)N)C(=O)O", "note": "(plate: PM6)", "respiration area under curve": "9770 (active)"}, {"smiles": "C[C@H](NC(=O)[C@@H]1CCCN1)C(=O)O", "note": "(plate: PM7)", "respiration area under curve": "103 (inactive)"}, {"smiles": "C[C@H](N)C(=O)N[C@@H](Cc1ccccc1)C(=O)O", "note": "(plate: PM6)", "respiration area under curve": "5070 (active)"}, {"smiles": "CC[C@H](C)[C@H](N)C(=O)N[C@@H](Cc1ccc(O)cc1)C(=O)O", "note": "(plate: PM6)", "respiration area under curve": "11 (inactive)"}, {"smiles": "NC(Cc1c[nH]c2ccccc12)C(=O)NC(Cc1ccccc1)C(=O)O", "note": "(stereo not given) (plate: PM7)", "respiration area under curve": "14.8 (inactive)"}, {"smiles": "CSCC[C@H](N)C(=O)NCC(=O)O", "note": "(plate: PM7)", "respiration area under curve": "33.2 (inactive)"}, {"smiles": "N[C@@H](Cc1ccccc1)C(=O)N1CCC[C@H]1C(=O)O", "note": "(plate: PM7)", "respiration area under curve": "1.5 (inactive)"}, {"smiles": "N[C@@H](CCC(=O)O)C(=O)N[C@@H](Cc1c[nH]c2ccccc12)C(=O)O", "note": "(plate: PM6)", "respiration area under curve": "728 (inactive)"}, {"smiles": "C[C@@H](O)[C@H](N)C(=O)N[C@@H](CCC(=O)O)C(=O)O", "note": "(plate: PM7)", "respiration area under curve": "34.2 (inactive)"}, {"smiles": "CC(C)CC(N)C(=O)NC(Cc1c[nH]c2ccccc12)C(=O)O", "note": "(stereo not given) (plate: PM7)", "respiration area under curve": "7610 (active)"}, {"smiles": "CC(C)[C@H](N)C(=O)N1CCC[C@H]1C(=O)O", "note": "(plate: PM8)", "respiration area under curve": "0 (inactive)"}, {"smiles": "CC(C)C[C@H](NC(=O)[C@@H](N)Cc1c[nH]c2ccccc12)C(=O)O", "note": "(plate: PM7)", "respiration area under curve": "1830 (inactive)"}, {"smiles": "CC[C@H](C)[C@H](NC(=O)[C@@H](N)C(C)C)C(=O)O", "note": "(plate: PM7)", "respiration area under curve": "842 (inactive)"}, {"smiles": "N[C@@H](CO)C(=O)N[C@@H](Cc1ccc(O)cc1)C(=O)O", "note": "(plate: PM7)", "respiration area under curve": "1890 (inactive)"}, {"smiles": "NCC(=O)N[C@@H](CCCN=C(N)N)C(=O)O", "note": "(plate: PM6)", "respiration area under curve": "7970 (active)"}, {"smiles": "C[C@H](NC(=O)[C@@H](N)Cc1ccc(O)cc1)C(=O)O", "note": "(plate: PM7)", "respiration area under curve": "8840 (active)"}, {"smiles": "NCC(=O)N[C@@H](Cc1ccccc1)C(=O)N[C@@H](Cc1ccccc1)C(=O)O", "note": "(plate: PM8)", "respiration area under curve": "1840 (inactive)"}, {"smiles": "N[C@@H](CO)C(=O)N1CCC[C@H]1C(=O)O", "note": "(plate: PM7)", "respiration area under curve": "0 (inactive)"}, {"smiles": "O=C(O)[C@H](Cc1ccc(O)cc1)NC(=O)[C@@H]1CCCN1", "note": "(plate: PM7)", "respiration area under curve": "8430 (active)"}, {"smiles": "N[C@@H](Cc1c[nH]c2ccccc12)C(=O)N[C@@H](CCC(=O)O)C(=O)O", "note": "(plate: PM7)", "respiration area under curve": "0 (inactive)"}, {"smiles": "C[C@@H](O)[C@H](N)C(=O)N[C@@H](CC(=O)O)C(=O)O", "note": "(plate: PM8)", "respiration area under curve": "0 (inactive)"}, {"smiles": "C[C@H](N)C(=O)N1CCC[C@H]1C(=O)O", "note": "(plate: PM6)", "respiration area under curve": "717 (inactive)"}, {"smiles": "NC(=O)C[C@H](NC(=O)[C@@H](N)CO)C(=O)O", "note": "(plate: PM8)", "respiration area under curve": "10400 (active)"}, {"smiles": "CC(C)CC(N)C(=O)NC(CC(=O)O)C(=O)O", "note": "(stereo not given) (plate: PM6)", "respiration area under curve": "735 (inactive)"}, {"smiles": "CSCCC(N)C(=O)NC(CCCN=C(N)N)C(=O)O", "note": "(stereo not given) (plate: PM7)", "respiration area under curve": "13000 (active)"}, {"smiles": "O=C(O)CC[C@H](NC(=O)[C@@H]1CCCN1)C(=O)O", "note": "(plate: PM8)", "respiration area under curve": "0 (inactive)"}, {"smiles": "CC[C@H](C)[C@H](NC(=O)[C@@H]1CCCN1)C(=O)O", "note": "(plate: PM8)", "respiration area under curve": "1 (inactive)"}]}]}
